Consider 35 compounds from PubChem BioAssay.

This experiment is described as follows: compound effects on differentiated 3T3-L1 adipocyte viability – cell-based, 3T3-L1 adipocytes, calcein-AM fluorescence, 48 h, basal, profiling panel (AID 1163). Note: test concentration not given here. As to conditions: 3T3-L1 adipocytes viability, higher = more signal.
With `C=CCC(OC(C)=O)[C@@H]1[C@@H](N(Cc2ccc(-c3ccccc3)cc2)C(=O)Cc2ccc(OC)cc2)c2cc(OCCCO)ccc2N1C(=O)c1ccc2ccccc2n1` (stereo not given in full), the z-score was 0.273.

`COc1ccc(C#Cc2ccc3c(c2)[C@]2(C(=O)N3)[C@H](C(=O)NC[C@H](O)c3ccccc3)[C@H]3C(=O)O[C@H](c4ccccc4)[C@H](c4ccccc4)N3[C@@H]2c2ccc(OCCO)cc2)cc1`: the z-score is 1.17.

As for `COCCOC(=O)N1C(=O)[C@@]2(c3cc(C#CC4(O)CCCCCC4)ccc31)[C@H](C(=O)N1CCCCCCC1)[C@H]1C(=O)O[C@H](c3ccccc3)[C@H](c3ccccc3)N1[C@@H]2c1ccccc1OCCO`, the z-score was 1.64.

For the compound `COC(=O)c1ccc(OC)c(/C=C\CC(OC(C)=O)c2ccccc2)c1` (stereo not given), the z-score is 0.386.

Consider `Cc1ccc([C@H]2C(C(=O)O)=C[C@@H](C)N2S(=O)(=O)c2ccc(C)cc2)cc1`, for which the z-score was 0.644.

`NCCCCCCNC(=O)[C@H]1C[C@H]2C(=O)NCC(=O)N2[C@H]1c1cccc(OCCO)c1`: the z-score was -0.143.

For `COc1ccc(CCN2C(=O)[C@@]3(Cc4ccccc42)c2ccccc2C(=O)N(Cc2ccccc2Cl)[C@H]3c2ccc(CO)cc2)cc1`, the z-score is -0.0827.

As for `C=CC[C@@H](OC(=O)Nc1ccc(OC)cc1)c1ccc(O)c2ccccc12`, the z-score is 0.316.

As for `CC(C)C[C@@H]1NC(=O)[C@@H]2C[C@H](C(=O)NCCCCCC[N+](C)(C)C)[C@H](c3ccc(O)cc3)N2C1=O`, the z-score was -0.77.

Regarding `O=C1C=CC(=O)[C@@H]2CC(COc3ccccc3)=C3[C@@H](CCc4ccccc4)OB(O)C[C@@H]3[C@H]12`, the z-score is -1.23.

`CN(C)CCCCNC(=O)[C@H]1C[C@H]2C(=O)N[C@@H](Cc3ccccc3)C(=O)N2[C@H]1c1ccc(O)cc1`: the z-score was 0.7.

For the compound `CCCC[C@H]1OB(O)C[C@H]2C1=C(C)C[C@H]1C(=O)N(Cc3ccccc3)C(=O)[C@H]12`, the z-score was 0.379.

Consider `C=C[C@@H](COC(C)=O)N(Cc1ccc([N+](=O)[O-])cc1)S(=O)(=O)c1ccc(Br)cc1`, for which the z-score was -0.306.

With `COc1ccc([Si](C)(C)[C@@H]2[C@@H](CCn3cc([C@H](O)c4ccccc4)nn3)O[C@]3(C(=O)N(Cc4ccc(N5C(=O)c6cccc7cccc5c67)cc4)c4ccccc43)[C@H]2C)cc1`, the z-score is 1.91.

Turning to `CC(C)(C)OC(=O)CC[C@@]1(C(=O)NCCN2CCOCC2)N=C(c2ccc(OCCCO)cc2)O[C@@H]1c1ccccc1`, the z-score was 0.571.

Turning to `O=C1O[C@@H](c2ccccc2)[C@@H](c2ccccc2)N2[C@@H](c3ccccc3OCCO)[C@]3(C(=O)Nc4ccc(C#CC5(O)CCCCCC5)cc43)[C@@H](C(=O)Nc3nc4ccccc4s3)[C@H]12`, the z-score was 0.601.

For the compound `COCCOC(=O)N1C(=O)[C@@]2(c3cc(C#CCNC(N)=O)ccc31)[C@H](c1ccc(OCCO)cc1)N1[C@H](c3ccccc3)[C@H](c3ccccc3)OC(=O)[C@H]1[C@@H]2C(=O)N1CCc2cc(OC)c(OC)cc2C1`, the z-score is 0.427.

For `CCOC(=O)C[C@H]1[C@H](OC(=O)c2ccc(C(=O)c3ccccc3)cc2)[C@@H](NC(=O)C2CCCCC2)c2cc(OCCCO)ccc2N1C(=O)c1ccccc1`, the z-score is -0.589.

Take `CC(C)=CCCC(C)=CC(O)C1C=CC2C(=O)N(c3ccccc3)C(=O)C2N1Nc1ccccc1` (stereo not given): the z-score is -1.34.

`COC(=O)[C@@]1(Cc2ccc(OC)cc2)[C@H]2c3cc(C(=O)N4CCCC4)n(CCc4c[nH]c5cc(F)ccc45)c3C[C@H]2CN1C(=O)c1ccccc1`: the z-score was -0.124.

`Cc1ccc(F)cc1S(=O)(=O)N[C@@H]1CCN(Cc2ccc(-c3ccccc3)cc2)C1`: the z-score is -1.3.

As to `COC(=O)[C@@]1(Cc2ccc(OC)cc2)[C@H]2c3cc(C(=O)N(C)C)n(Cc4c(OC)[nH]cc(C)c4=O)c3C[C@H]2CN1C(=O)c1ccccc1`, the z-score was -0.0161.

Take `[N-]=[N+]=Nc1ccccc1[C@H]1OC(c2ccc(OCCCO)cc2)=N[C@@]1(CCS(=O)(=O)c1ccccc1)C(=O)O`: the z-score is 1.69.

`COC(=O)c1ccc(C(O)C2C=CC3C(=O)N(C)C(=O)C3N2NC(=O)OC(C)(C)C)o1` (stereo not given): the z-score was -0.425.

In the case of `CC=CC(O)C1C=CC2C(=O)N(c3ccccc3)C(=O)C2N1Nc1ccc(C(C)C)cc1` (stereo not given), the z-score is 0.146.

Consider `O=C1C[C@@](C(=O)NC2CC2)(c2ccc([N+](=O)[O-])cc2)[C@@H](c2ccc(CO)cc2)N1CC12CC3CC(CC(C3)C1)C2`, for which the z-score was 0.781.

Consider `COc1ccc(C(O)C2C=CC3C(=O)N(C)C(=O)C3N2Nc2ccccc2)cc1OCc1ccccc1` (stereo not given), for which the z-score was -0.621.

On to `[N-]=[N+]=NCc1ccccc1C[C@@]1(C(=O)N2CCOCC2)N=C(c2ccc(OCCCO)cc2)O[C@@H]1c1ccccc1CN=[N+]=[N-]`, for which the z-score was -0.19.

With `CN1C(=O)C2C=CC(C(O)c3ccccn3)N(Nc3ccccc3)C2C1=O` (stereo not given), the z-score was -0.103.

Regarding `COc1ccc(C#Cc2ccc3c(c2)[C@]2(C(=O)N3)[C@H](c3ccc(O)cc3)N3[C@H](c4ccccc4)[C@H](c4ccccc4)OC(=O)[C@H]3[C@@H]2C(=O)N2CCCCCCC2)cc1`, the z-score is 1.01.

For `O=C1OCCC=C[C@H]2OC34C=CCN(Cc5ccccc5)C(=O)[C@H]3N(CCCCCO)C(=O)[C@@H]4C12` (stereo not given in full), the z-score was -0.0568.

On to `COC(=O)C(CC#Cc1ccc2c(c1)[C@]1(C(=O)N2)[C@H](C(=O)NC[C@H](O)c2ccccc2)[C@H]2C(=O)O[C@H](c3ccccc3)[C@H](c3ccccc3)N2[C@@H]1c1ccc(OCCO)cc1)C(=O)OC`, for which the z-score is 0.55.

For `COCCOC(=O)N1C(=O)[C@@]2(c3cc(C#CCNC(N)=O)ccc31)[C@H](c1ccc(O)cc1)N1[C@H](c3ccccc3)[C@H](c3ccccc3)OC(=O)[C@H]1[C@@H]2C(=O)NC[C@H](O)c1ccccc1`, the z-score was -0.202.

In the case of `COC(=O)[C@@]1(Cc2ccccc2)[C@H]2c3cc(C(=O)N4CCCC4)n(Cc4ccc(C)o4)c3C[C@H]2CN1C(=O)c1ccccc1`, the z-score is 0.726.

Consider `COCC(=C=CC[C@H](O)c1ccc(OCCO)cc1)C[C@H](O)c1cc(Cl)cc(Cl)c1O`, for which the z-score is 0.0622.
